Reference: the supplement of paper PMC7156485
“And” between values parts separate entries of the source, which are not always exact repeats. Identical values can stand only once. ± gives the standard deviation of the averaged measurements.

tested on: HCC1569; assay: cell number relative to DMSO (% of DMSO); higher = more cells (less growth inhibition / toxicity); settings: concentration: 10 µM; 24 h
In short: (§1)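 For HCC1569 and TDF cells, compounds at 10 µM were applied for 24 h at 37 °C in triplicate in 384-well plates. Cells were fixed in 3.7% formaldehyde, stained for H1.0 and with DAPI, and imaged at ×10 over six fields per well. The endpoint, H1.0 nuclear intensity or cell number, is shown as percent of the plate control using the median of replicates. Positional effects were smoothed for HCC1569 only.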
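Also: TDF denotes transformed human dermal fibroblasts of mesenchymal origin.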

| Compound | cell number |
| --- | --- |
| O=C(O)COc1ccc(C(=O)c2cccs2)c(Cl)c1Cl [[2,3-dichloro-4-(2-thienylcarbonyl)phenoxy]acetic acid] | 106 |
| Cl.O.O.c1ccc2c(c1)CN1CCCC1=N2 [Desoxypeganine] | 101 |
| Cc1ccc(C(=O)c2cc(O)c(O)c([N+](=O)[O-])c2)cc1 [Tolcapone] | 101 |
| CC1=C(C)C(=O)C(CCCCC#CCCCC#CCO)=C(C)C1=O | 99.09 ± 0.2 |
| COc1ccc(CCNCC(O)c2ccc(O)cc2)cc1OC (stereo not drawn) [R(-)-Denopamine] | 100 |
| C=C(C)C1CC=C(C(=O)O)CC1 (single isomer, unassigned; (-)) [(-)-Perillic acid] | 104 |
| COc1ccc(-c2ccc(N)[n+](CCCC(=O)O)n2)cc1.[Br-] | 105 |
| Oc1cccc(-c2nc(N3CCOCC3)c3oc4ncccc4c3n2)c1 | 56.8 |
| CC(C)C(CO)Nc1nc(Nc2ccc(C(=O)O)c(Cl)c2)c2ncn(C(C)C)c2n1 (centres undefined) [Purvalanol B] | 101 |
| CCC1(O)CC2CN(CCc3c([nH]c4ccccc34)C(C(=O)OC)(c3cc4c(cc3OC)N(C)C3C(O)(C(=O)OC)C(OC(C)=O)C5(CC)C=CCN6CCC43C65)C2)C1.O=S(=O)(O)O (centres undefined) [Vinblastine sulfate] | 53.3 |
| CC1CC=CC=CC=CC=CC(OC2OC(C)C(O)C(N)C2O)CC2OC(O)(CC(O)CC3OC3C=CC(=O)O1)CC(O)C2C(=O)O (centres undefined) [Pimaricin] | 106 |
| COc1ccc2c(c1OC)C(=O)OC2C1c2c(cc3c(c2OC)OCO3)CCN1C.Cl (centres undefined) [Noscapine hydrchloride] | 102 |
| Cn1cnc([N+](=O)[O-])c1Sc1ncnc2nc[nH]c12 [Azathioprine] | 99.15 ± 0.87 |
| COc1c(OCCCCN2CCN(C)CC2)cc(O)c2c(=O)cc(-c3ccccc3)oc12 | 25.3 |
| O=C1NC(=O)C(c2cn(CCCn3ccnc3)c3ccccc23)=C1Nc1ccccc1 [PKCb Inhibitor] | 100 |
| CCCCCCCCC=CCCCCCCCC(=O)NCCO [N-Oleoylethanolamine] | 99.9 |
| Cc1cc(N)c2ccccc2[n+]1CCCCCCCCCC[n+]1c(C)cc(N)c2ccccc21.[Cl-].[Cl-] [Dequalinium dichloride] | 74.8 |
| CCCCCC(O)c1cccc(OCc2ccc3ccccc3n2)c1 (centres undefined) | 103 and 102 |
| CC(=O)CCCCn1c(=O)c2c(ncn2C)n(C)c1=O [Pentoxifylline] | 103 ± 4.1 |
| C=CCn1c(=O)c2c(nc(-c3ccc(S(=O)(=O)O)cc3)n2C)n(C)c1=O [1-Allyl-3,7-dimethyl-8-p-sulfophenylxanthine] | 102 |
| CC1=C(CC(=O)O)c2cc(F)ccc2C1=Cc1ccc(S(C)=O)cc1 (centres undefined) [Sulindac] | 103 ± 2 |
| CCc1cccc2c3c([nH]c12)C(CC)(CC(=O)O)OCC3 (centres undefined) [Etodolac] | 98.6 |
| NNCCc1ccccc1.O=S(=O)(O)O [Phenelzine sulfate] | 103 |
| C=CCc1ccc(O)c(-c2cc(CC=C)ccc2O)c1 [Magnolol] | 98 |
| CCCOC(=O)c1cc(O)c(O)c(O)c1 [N-Propyl gallate] | 89 |
| CCC(C)C(=O)OC1CC(C)C=C2C=CC(C)C(CCC3CC(O)CC(=O)O3)C21 (centres undefined) [Lovastatin] | 99.4 |
| Cc1ccc(S(=O)(=O)N2c3ccccc3Oc3ccccc32)cc1 [10-[(4-methylphenyl)sulfonyl]-10H-phenoxazine] | 53.5 |
| O=C(CCN1CCN(C(=O)OCc2cc(Cl)cc(Cl)c2)CC1)c1ccc2[nH]c(=O)oc2c1 | 70.5 |
| CCC(C)C(=O)OC1CC(O)C=C2C=CC(C)C(CCC3CC(O)CC(=O)O3)C21 (centres undefined) [Pravastatin Lactone] | 101 |

tested on: TDF; assay: as above; settings: concentration: 10 µM; 24 h
In short: as §1

| Compound | cell number |
| --- | --- |
| NC(=O)c1cnccn1 [Pyrazinecarboxamide] | 106 |
| COc1ccc(-c2cc(C(O)C3CCCCN3)c3ccccc3n2)cc1.Cl.Cl (centres undefined) | 24.8 |
| O=S(=O)(NCc1ccccn1)c1ccc(Br)c2ccccc12 [4-bromo-N-(2-pyridinylmethyl)-1-naphthalenesulfonamide] | 99.2 |
| COc1cc(OC)cc(-c2cc3cnc(N)nc3nc2NC(=O)NC(C)(C)C)c1 | 90.4 |
| Br.C=CCN1CCc2c(cc(O)c(O)c2Br)C(c2ccccc2)C1 (stereo not drawn) [R(+)-6-Bromo-APB hydrobromide] | 87.2 |
| Nc1nc(OCc2cc(Br)cs2)c2[nH]cnc2n1 [6-[(4-bromo-2-thienyl)methoxy]-1H-purin-2-amine] | 107 |
| COC1C(OC(N)=O)C(O)C(Oc2ccc3c(O)c(NC(=O)c4ccc(O)c(CC=C(C)C)c4)c(=O)oc3c2C)OC1(C)C.[Na+] (centres undefined) [Novobiocin.Na] | 112 |
| CNC1C(OC2OC(CO)C(N)C(O)C2O)OC2CC(N)C(OC3C(N)CC(N)C(O)C3O)OC2C1O (centres undefined) [Apramycin] | 96.3 |
| CCc1nn(CCCN2CCN(c3cccc(Cl)c3)CC2)c(=O)n1CCOc1ccccc1 [Nefazodone] | 100 |
| COc1cc(NS(=O)(=O)c2ccc(N)cc2)nc(OC)n1 [Sulfadimethoxine] | 109 |
| O=C(Nc1cc(Cl)cc2c1[nH]c1cnccc12)c1cccnc1 [IKK Inhibitor X] | 91.8 |
| O=C(O)COc1ccc(C(=O)c2cccs2)c(Cl)c1Cl [[2,3-dichloro-4-(2-thienylcarbonyl)phenoxy]acetic acid] | 99.8 |
| Cl.O.O.c1ccc2c(c1)CN1CCCC1=N2 [Desoxypeganine] | 109 |
| Cc1ccc(C(=O)c2cc(O)c(O)c([N+](=O)[O-])c2)cc1 [Tolcapone] | 92.1 |
| CC1=C(C)C(=O)C(CCCCC#CCCCC#CCO)=C(C)C1=O | 85 ± 1.8 |
| COc1ccc(CCNCC(O)c2ccc(O)cc2)cc1OC (stereo not drawn) [R(-)-Denopamine] | 103 |
| C=C(C)C1CC=C(C(=O)O)CC1 (single isomer, unassigned; (-)) [(-)-Perillic acid] | 104 |
| COc1ccc(-c2ccc(N)[n+](CCCC(=O)O)n2)cc1.[Br-] | 97.9 |
| Oc1cccc(-c2nc(N3CCOCC3)c3oc4ncccc4c3n2)c1 | 70 |
| CC(C)C(CO)Nc1nc(Nc2ccc(C(=O)O)c(Cl)c2)c2ncn(C(C)C)c2n1 (centres undefined) [Purvalanol B] | 110 |

| Compound | cell number |
| --- | --- |
| CCC1(O)CC2CN(CCc3c([nH]c4ccccc34)C(C(=O)OC)(c3cc4c(cc3OC)N(C)C3C(O)(C(=O)OC)C(OC(C)=O)C5(CC)C=CCN6CCC43C65)C2)C1.O=S(=O)(O)O (centres undefined) [Vinblastine sulfate] | 11.2 |
| CC1CC=CC=CC=CC=CC(OC2OC(C)C(O)C(N)C2O)CC2OC(O)(CC(O)CC3OC3C=CC(=O)O1)CC(O)C2C(=O)O (centres undefined) [Pimaricin] | 94 |
| COc1ccc2c(c1OC)C(=O)OC2C1c2c(cc3c(c2OC)OCO3)CCN1C.Cl (centres undefined) [Noscapine hydrchloride] | 93.7 |
| Cn1cnc([N+](=O)[O-])c1Sc1ncnc2nc[nH]c12 [Azathioprine] | 101.8 ± 0.74 |
| COc1c(OCCCCN2CCN(C)CC2)cc(O)c2c(=O)cc(-c3ccccc3)oc12 | 34.9 |
| O=C1NC(=O)C(c2cn(CCCn3ccnc3)c3ccccc23)=C1Nc1ccccc1 [PKCb Inhibitor] | 113 |
| CCCCCCCCC=CCCCCCCCC(=O)NCCO [N-Oleoylethanolamine] | 108 |
| Cc1cc(N)c2ccccc2[n+]1CCCCCCCCCC[n+]1c(C)cc(N)c2ccccc21.[Cl-].[Cl-] [Dequalinium dichloride] | 64.1 |
| CCCCCC(O)c1cccc(OCc2ccc3ccccc3n2)c1 (centres undefined) | 107 and 102 |
| CC(=O)CCCCn1c(=O)c2c(ncn2C)n(C)c1=O [Pentoxifylline] | 106 ± 5.2 |
| C=CCn1c(=O)c2c(nc(-c3ccc(S(=O)(=O)O)cc3)n2C)n(C)c1=O [1-Allyl-3,7-dimethyl-8-p-sulfophenylxanthine] | 108 |
| CC1=C(CC(=O)O)c2cc(F)ccc2C1=Cc1ccc(S(C)=O)cc1 (centres undefined) [Sulindac] | 111 ± 6.2 |
| CCc1cccc2c3c([nH]c12)C(CC)(CC(=O)O)OCC3 (centres undefined) [Etodolac] | 101 |
| NNCCc1ccccc1.O=S(=O)(O)O [Phenelzine sulfate] | 102 |
| C=CCc1ccc(O)c(-c2cc(CC=C)ccc2O)c1 [Magnolol] | 98.2 |
| CCCOC(=O)c1cc(O)c(O)c(O)c1 [N-Propyl gallate] | 91 |
| CCC(C)C(=O)OC1CC(C)C=C2C=CC(C)C(CCC3CC(O)CC(=O)O3)C21 (centres undefined) [Lovastatin] | 80.8 |
| Cc1ccc(S(=O)(=O)N2c3ccccc3Oc3ccccc32)cc1 [10-[(4-methylphenyl)sulfonyl]-10H-phenoxazine] | 11.3 |
| O=C(CCN1CCN(C(=O)OCc2cc(Cl)cc(Cl)c2)CC1)c1ccc2[nH]c(=O)oc2c1 | 104 |
| CCC(C)C(=O)OC1CC(O)C=C2C=CC(C)C(CCC3CC(O)CC(=O)O3)C21 (centres undefined) [Pravastatin Lactone] | 109 |
